Screens deposited in PubChem BioAssay by several laboratories.
Hits are enriched below; roughly 3.8% of the tested compounds scored in any of these assays.
Yp Topo-I inh: Yersinia pestis topoisomerase I inhibitors, primary screen, biochemical, cleavage product accumulation, plate reader, single point; DNA topoisomerase I (Yersinia pestis CO92); Y. pestis Topo-I cleavage product accumulation; activity, % at 10 µM; 0.064% of 360,000 active; in the data active = activity above about 50%, passing the limit was not always enough
Mtb hypoxia inh: PubChem AID 1159583; M. tuberculosis hypoxia-regulated fluorescent reporter, fluorescence; 0.1% of 300,000 active; fluorescence inhibition, % (test concentration not listed); in the data active = fluorescence inhibition mostly above about 23%, no sharp cut-off; inactive = mostly below about 17%
PrPC TRFRET: inhibitors of human cell surface prion protein PrPC, primary screen, cell-based, TR-FRET | 0.43% of 370,000 active | TR-FRET read-out | AID 720596, 2013 | inhibition, % at 13.8 µM | Major prion protein (Homo sapiens), P04156; in the data active = inhibition above about 24%
Mtb FBA inh: Mtb FBA enzyme inhibitors, primary screen, biochemical, fluorescence, strain H37Rv; Fructose-bisphosphate aldolase (Mycobacterium tuberculosis (strain ATCC 25618 / H37Rv)), …; 2.3% of 360,000 active; inhibition, % at 1 µM; AID 588726, 2011; purified M. tuberculosis FBA, fluorescence read-out
Target sequence (P9WQA3 whole entry, looked up): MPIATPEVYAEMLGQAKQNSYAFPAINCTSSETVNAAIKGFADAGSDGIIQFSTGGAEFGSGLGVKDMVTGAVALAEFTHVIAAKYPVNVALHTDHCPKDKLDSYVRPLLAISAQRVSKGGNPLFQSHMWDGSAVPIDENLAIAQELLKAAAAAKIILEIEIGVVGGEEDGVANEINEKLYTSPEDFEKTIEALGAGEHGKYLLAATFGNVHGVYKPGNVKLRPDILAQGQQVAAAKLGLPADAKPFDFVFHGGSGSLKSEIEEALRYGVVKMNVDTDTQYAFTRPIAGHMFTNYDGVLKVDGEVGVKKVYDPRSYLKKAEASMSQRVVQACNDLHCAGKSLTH
GDH-TPI counter-1: GDH-TPI coupling enzyme inhibitors, primary screen, artefact control for M. tuberculosis FBA inhibitor project, biochemical, absorbance, full deck. GDH-TPI coupled enzyme counterscreen, NADH absorbance. 1.2% of 360,000 active. inhibition, % at 4.8 µM; in the data active = inhibition above about 30%
PrP UTR inh: inhibition of PrP 5' UTR reporter expression. AID 488862, 2010. cell-based PrP 5' UTR mRNA reporter, plate reader. 0.35% of 340,000 active. inhibition, % (concentration not given with the values); in the data active = inhibition above about 52%
Mtb FBA inh conf: M. tuberculosis aldolase blockers, biochemical, fluorescence, strain H37Rv, confirmation. shares compounds with Mtb FBA inh. purified M. tuberculosis FBA, fluorescence read-out. inhibition, % at 1 µM. 78% of 5,600 active
GDH-TPI counter-2: GDH-TPI coupling enzyme inhibitors, artefact control for M. tuberculosis FBA inhibitor project, biochemical, fluorescence, high throughput | shares compounds with Mtb FBA inh | GDH-TPI coupled enzyme counterscreen | inhibition, % at 1 µM | 81% of 5,600 active | AID 652141, 2013; in the data active = inhibition above about 10%
Large screens that a line does not name were inactive (follow-up assays come after a bar, where shown). Cut-off read from the data, not from the text of the source, unless noted: active = inhibition above about 27%; inactive = the rest.

CC(C)CC(N)c1cn(C(Cc2cc3ccccc3[nH]2)C(=O)N2CCNCC2)nn1 (stereo unspecified)	none (no result: Yp Topo-I inh, PrPC TRFRET, Mtb FBA inh, GDH-TPI counter-1, PrP UTR inh)
CCOC(=O)NN=C(C)c1ccc(Br)cc1	none (no result: Yp Topo-I inh, PrPC TRFRET, Mtb FBA inh, GDH-TPI counter-1, PrP UTR inh)
COC(=O)c1cc(-c2ccc(Br)cc2)c2c(=O)[nH]c(=O)n(C)c2n1	none
N#C/C(=C\c1c(N2CCCCC2)nc2ccccn2c1=O)C(=O)NC1CCS(=O)(=O)C1 (stereo unspecified)	none (no result: Mtb hypoxia inh)
CC(=NS(=O)(=O)c1ccc(C)cc1)N1CCCCC1	none (no result: Yp Topo-I inh, PrPC TRFRET, Mtb FBA inh, GDH-TPI counter-1, PrP UTR inh)
CCCCN1CC(=O)N2C3c4cc(Cl)ccc4OCC3C(C(=O)OCC)[C@]2(C)C1=O (stereo partly specified)	none (no result: Yp Topo-I inh, PrPC TRFRET, Mtb FBA inh, GDH-TPI counter-1, PrP UTR inh)
CCS(CC)=NS(=O)(=O)c1ccc(NC(C)=O)cc1	Mtb FBA inh 64 (no result: Mtb hypoxia inh) | Mtb FBA inh conf 98 | GDH-TPI counter-2 87
Oc1cccc2c(NC(=S)Nc3ccc(SC(F)F)cc3)cccc12	Mtb FBA inh 30.3 | Mtb FBA inh conf active | GDH-TPI counter-2 active
COc1ccccc1N1CC(O)=C(c2nc3ccccc3c(=O)[nH]2)C1=N	Mtb FBA inh 38.1 | Mtb FBA inh conf 146.1 | GDH-TPI counter-2 111.2
CSc1ncccc1C(=O)Nc1ccc(OC(F)(F)F)cc1	Mtb FBA inh 44 | Mtb FBA inh conf 33 | GDH-TPI counter-2 34
O=C(CCCCCN1C(=O)c2cccc3cccc(c23)C1=O)NCCCO	Mtb FBA inh 33 | Mtb FBA inh conf 97 | GDH-TPI counter-2 73
Cc1nc2c(c(C)nn2-c2ccccc2)c(C)c1CCC(=O)Nc1ccc(CN2CCCC2)cc1	Mtb FBA inh 30.5 | Mtb FBA inh conf 65.8 | GDH-TPI counter-2 48.9
CCN(CC)CCCNC(=O)c1cc2c(=O)n(CC)c3ccccc3c2s1	Mtb FBA inh 72 | Mtb FBA inh conf active | GDH-TPI counter-2 active
CC1(C)Oc2cc3oc(=O)ccc3cc2C[C@@H]1O	Mtb FBA inh 65 | Mtb FBA inh conf 105 | GDH-TPI counter-2 107
O=C(NN=Cc1ccc2c(c1)OCO2)c1ccc2ccccc2n1	none (no result: Yp Topo-I inh, PrPC TRFRET, Mtb FBA inh, GDH-TPI counter-1, PrP UTR inh)
Cc1cccc(C)c1NC(=O)CN(C)C(=O)c1ccccc1Sc1ccccc1C#N	none
CCN(CC)C(=O)c1cc2c(=O)n3cccc(C)c3nc2s1	Mtb FBA inh 69 | Mtb FBA inh conf 148 | GDH-TPI counter-2 143
CCOC(=O)c1[nH]c2ccc(F)cc2c1NC(=O)c1cc(OC)c(OC)c(OC)c1	none (no result: Mtb hypoxia inh)
Cn1c(=O)n(C)c2cc(C=NNC(=O)c3ccc(Cl)cc3)ccc21	none (no result: Yp Topo-I inh, PrPC TRFRET, Mtb FBA inh, GDH-TPI counter-1, PrP UTR inh)
CN(C)c1ccc(-c2ccnc3c2CC(C)(C(=O)NCc2ccccc2)O3)cc1 (stereo unspecified)	Mtb FBA inh 49 (no result: Mtb hypoxia inh, PrP UTR inh) | Mtb FBA inh conf inactive | GDH-TPI counter-2 inactive
O=C(NC1CCC(=O)N(C(CSc2ccccc2)Cc2ccccc2)CC1)OCc1ccccc1 (stereo unspecified)	none (no result: Yp Topo-I inh, PrPC TRFRET, Mtb FBA inh, GDH-TPI counter-1, PrP UTR inh)
Cc1cc(OCC(=O)NCc2ccncc2)c2c(C)c(C)c(=O)oc2c1	none
NS(=O)(=O)c1cccc(NC(=O)c2cc(-c3cccs3)nc3ccccc23)c1	none
Cn1c(=O)c(=O)n(C)c2cc(S(=O)(=O)N3CCOCC3)ccc21	none
Cc1cc(C)cc(N(CC(=O)Nc2ccc(-c3nc4ccc(C)cc4s3)cc2)S(C)(=O)=O)c1	none
C[C@H](NC(=O)c1cc2c([nH]c3ccccc32)c(-c2ccccc2)n1)C(=O)O	Mtb FBA inh 36 | Mtb FBA inh conf 141 | GDH-TPI counter-2 108
Cc1cn(CC(C)C)c(=O)n(-c2ccccc2)c1=O	none
Cc1cc(=O)[nH]c2ccc(S(=O)(=O)N3CCOCC3)cc12	Mtb FBA inh 71.8 | Mtb FBA inh conf 123.9 | GDH-TPI counter-2 137.0
NS(=O)(=O)c1ccc(CCNC(=O)CSc2cccs2)cc1	Mtb FBA inh 96.6 | Mtb FBA inh conf 87.4 | GDH-TPI counter-2 56.5
CCN(CC)CCCN(Cc1cc2cc3c(cc2[nH]c1=O)OCO3)C(=S)NCCOC	Mtb FBA inh 52, GDH-TPI counter-1 34 | Mtb FBA inh conf inactive | GDH-TPI counter-2 inactive
COC(=O)C1=C(c2c(C)noc2C)CC2CCC1N2C(=O)N1CCCCC1 (stereo unspecified)	none (no result: Yp Topo-I inh, PrPC TRFRET, Mtb FBA inh, GDH-TPI counter-1, PrP UTR inh)
CCCCNC(=S)Nc1ccc(-c2nc3ccc(C)cc3s2)cc1	Mtb FBA inh 56 | Mtb FBA inh conf inactive | GDH-TPI counter-2 inactive
c1ccc(OCCCc2nc(-c3cccnc3)no2)cc1	none
COc1ccc(CNC(=O)C(C)Sc2nc3ccccc3c(=O)n2CCCN2CCOCC2)cc1 (stereo unspecified)	none
COc1ccc(-c2c(NC(=O)c3ccco3)oc3c(C)cccc3c2=O)cc1	Mtb FBA inh 53 | Mtb FBA inh conf inactive | GDH-TPI counter-2 inactive
COc1ccc(N2C(=O)c3ccccc3NC23CCCCC3)cc1	Mtb FBA inh 37 | Mtb FBA inh conf 111 | GDH-TPI counter-2 109
NC(=O)c1sc2nc(-c3ccco3)ccc2c1N	Mtb FBA inh 53 (no result: Mtb hypoxia inh) | Mtb FBA inh conf active | GDH-TPI counter-2 active
O=c1[nH]cccc1-c1nc2cc(Cl)ccc2n1Cc1ccccc1	Mtb FBA inh 77 | Mtb FBA inh conf inactive | GDH-TPI counter-2 inactive
CN(Cc1cccc2cnccc12)C(=O)CCc1nnc(CCc2ccccc2)o1	none
CC(C)CC(NC(=O)c1[nH]cnc1C(=O)NC(C)c1ccccc1)C(=O)OCc1ccccc1 (stereo unspecified)	none (no result: Yp Topo-I inh, PrPC TRFRET, Mtb FBA inh, GDH-TPI counter-1, PrP UTR inh)
CN(C)c1ccc(/C=C2/SC(=O)N(CCN=C3NS(=O)(=O)c4ccccc43)C2=O)cc1	none (no result: Mtb hypoxia inh)
COc1cccc(NC(=O)c2ccccc2)c1	none
Cc1[nH]n(-c2ccccc2)c(=O)c1-c1ccccc1	none
Cc1[nH]n(-c2ccccc2)c(=O)c1C=NNC(=O)COc1ccccc1[N+](=O)[O-]	none (no result: Yp Topo-I inh, PrPC TRFRET, Mtb FBA inh, GDH-TPI counter-1, PrP UTR inh)
CCCn1c(SCC(=O)Nc2c(C)cccc2CC)nnc1C(C)C	Mtb FBA inh 39 | Mtb FBA inh conf 118 | GDH-TPI counter-2 111
CCOc1ccc(C=NNC(=S)NC2CC3CCC2C3)cc1 (stereo unspecified)	none (no result: Yp Topo-I inh, PrPC TRFRET, Mtb FBA inh, GDH-TPI counter-1, PrP UTR inh)
Cc1ccc(S(=O)(=O)NNC(=O)c2ccccc2-n2cccc2)cc1	Mtb FBA inh 31.6 | Mtb FBA inh conf 57.4 | GDH-TPI counter-2 51.9
O=C(COc1ccc(F)cc1)Nc1nnc(-c2ccncc2)s1	Mtb FBA inh 47 | Mtb FBA inh conf 90 | GDH-TPI counter-2 66
Cn1cccc1CC(=O)NN=Cc1cccs1	none (no result: Yp Topo-I inh, PrPC TRFRET, Mtb FBA inh, GDH-TPI counter-1, PrP UTR inh)
